The values below come from PubChem BioAssay (Tox21).

Unmarked numbers belong to inactive results. Inconclusive results are not listed. The source made the active and inactive calls. Unless noted, calls come from the whole dose curve; as a rule, active = well fitted curve in the direction sought with a large enough effect in the repeat runs; inconclusive = weak or mixed curves; inactive = no such curve, though single readings can be large; an effect the other way counts as inactive or inconclusive.

Test [1] in a line: qHTS assay to identify small molecule agonists of H2AX (AID 1224845; active = well fitted activation curve with a large enough effect in the signal ratio in the repeat runs, not every such curve was filed as active; the % refers to the signal ratio). In a few lines: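 Wild-type CHO-K1 cells, plated overnight, exposed 3hr at 37C to 15 concentrations (0.76% DMSO final). Lysed, then HTRF anti-pH2AX (S139) cryptate and anti-H2AX-d2 antibodies, 24 hr room temperature; 665/620 nm emission read.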
A short description of test [2]: qHTS assay to identify small molecule agonists of H2AX - cell viability counter screen (AID 1224847; calls by dose curve; note: nearly all actives have a fitted effect of over 30% in size; note: potency is the fitted concentration of half-maximal effect). In a few lines:
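Read-out: CellTiter-Glo luminescence, 30 min RT. Cells: wild-type CHO-K1, 1000/well, 10% FBS, plated overnight at 37C. Treatment: 15 concentrations, 3 hr, 37C, 0.76% DMSO.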

Test [3] in a line: qHTS assay to identify small molecule agonists of the estrogen related receptor (ERR) signaling pathway from Tox21 library (AID 1224849; calls by dose curve; note: nearly all actives have a fitted effect of over 15% in size). Particulars: ERR reporter cell line, ONE-Glo luciferase, 18 h; at 92.4 µM (top of the series) unless noted. The essentials:
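ERR reporter cells (NTP line) pre-incubated 6 hours at 37 C, then exposed to compounds for 18 hours at 37 C. ONE-Glo luciferase luminescence was read after 30 minutes at room temperature.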

The nature of test [4]: qHTS RealTime-Glo MT Cell Viability Assay in HEK293 cells - 32 hour (AID 1224868). Note: nearly all actives have a fitted effect of over 50% in size. Note: potency is the fitted concentration of half-maximal effect. In a few lines: (§1)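 HEK293 cells seeded with NanoLuc/prosubstrate reagent, rested 5 h at 37 C, then dosed and kept at 37 C up to 40 h. Nonlytic real-time luminescence from viable cells read at 0, 8, 16, 24, 32 and 40 h.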
Test [5] can be described thus: A CellTox Green Cytotoxicity Assay to monitor cytotoxicity in HEK293 cells - 0 hour (AID 1224869). Note: nearly all actives have a fitted effect of over 50% in size. The essentials:
(§2)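 HEK293 cells, 600/well, were preincubated 5 hours and then exposed to compounds at 37 C for up to 40 hours. A cell-impermeant cyanine dye staining dead-cell DNA was read by fluorescence at 0, 8, 16, 24, 32 and 40 h time points.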

Test [6] is described as follows: qHTS RealTime-Glo MT Cell Viability Assay in HepG2 cells - 40 hour (AID 1224870). Note: nearly all actives have a fitted effect of over 50% in size. Note: potency is the fitted concentration of half-maximal effect. The essentials:
(§3)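 HepG2 cells (600/well) mixed with RealTime-Glo MT reagent, settled 5 h at 37 C/5% CO2 before compound addition. Nonlytic NanoLuc luminescence from viable-cell prosubstrate reduction read repeatedly during 40 h treatment at 37 C.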

Test [7] in a line: qHTS RealTime-Glo MT Cell Viability Assay in HEK293 cells - 16 hour (AID 1224872). Note: nearly all actives have a fitted effect of over 50% in size. Note: potency is the fitted concentration of half-maximal effect. The essentials: as §1
Test [8] in a line: qHTS RealTime-Glo MT Cell Viability Assay in HepG2 cells - 8 hour (AID 1224873). Note: nearly all actives have a fitted effect of over 55% in size. Note: potency is the fitted concentration of half-maximal effect. In a few lines:
as §3

Test [9] can be described thus: qHTS RealTime-Glo MT Cell Viability Assay in HEK293 cells - 40 hour (AID 1224874). Note: nearly all actives have a fitted effect of over 50% in size. Note: potency is the fitted concentration of half-maximal effect. Particulars: RealTime-Glo luminescence; max response: stronger effect = lower value. The essentials:
(§4)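 600 cells/well were plated with the nonlytic NanoLuc/prosubstrate reagent, pre-incubated 5 h, then given 23 nL of compound in DMSO. Incubation at 37 C for 40 h, with luminescence from viable-cell-reduced substrate read repeatedly from 0 h.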

Test [10] in a line: A CellTox Green Cytotoxicity Assay to monitor cytotoxicity in HEK293 cells - 24 hour (AID 1224875). Note: nearly all actives have a fitted effect of over 45% in size. Note: potency is the fitted concentration of half-maximal effect. The essentials: as §2
A short description of test [11]: qHTS RealTime-Glo MT Cell Viability Assay in HepG2 cells - 32 hour (AID 1224877). Note: nearly all actives have a fitted effect of over 55% in size. Note: potency is the fitted concentration of half-maximal effect. The essentials:
(§5)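 HepG2 cells (600/well) were dispensed with RealTime-Glo reagents, incubated 5 h at 37 °C, then treated with compounds in DMSO for up to 40 h. Nonlytic NanoLuc luminescence reflecting viable cells was read at each stated time point.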

Test [12] is described as follows: qHTS RealTime-Glo MT Cell Viability Assay in HEK293 cells - 0 hour (AID 1224880). Note: top concentration of the series differs between compounds; nearly all actives have a fitted effect of over 45% in size. The essentials: as §4
Test [13] can be described thus: A CellTox Green Cytotoxicity Assay to monitor cytotoxicity in HEK293 cells - 32 hour (AID 1224881). Note: nearly all actives have a fitted effect of over 40% in size. Note: potency is the fitted concentration of half-maximal effect. The essentials: as §2
The nature of test [14]: qHTS RealTime-Glo MT Cell Viability Assay in HepG2 cells - 24 hour (AID 1224867). Note: nearly all actives have a fitted effect of over 50% in size. Note: potency is the fitted concentration of half-maximal effect. The essentials: as §5
The nature of test [15]: A CellTox Green Cytotoxicity Assay to monitor cytotoxicity in HEK293 cells - 40 hour (AID 1224871). Note: nearly all actives have a fitted effect of over 45% in size. In a few lines: as §2
Test [16] in a line: A CellTox Green Cytotoxicity Assay to monitor cytotoxicity in HepG2 cells - 24 hour (AID 1224878). Note: nearly all actives have a fitted effect of over 45% in size. Note: potency is the fitted concentration of half-maximal effect. In a few lines: (§6)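 HepG2 cells, 600/well, preincubated 5 h with CellTox Green dye, then exposed to Tox21 compounds in DMSO at 37 C for up to 40 h. Dead-cell DNA fluorescence read at the indicated time point.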
A short description of test [17]: A CellTox Green Cytotoxicity Assay to monitor cytotoxicity in HepG2 cells - 40 hour (AID 1224879). Note: nearly all actives have a fitted effect of over 40% in size. Note: potency is the fitted concentration of half-maximal effect. The essentials: as §6
Test [18] in a line: A CellTox Green Cytotoxicity Assay to monitor cytotoxicity in HepG2 cells - 16 hour (AID 1224876). Note: nearly all actives have a fitted effect of over 45% in size. Note: potency is the fitted concentration of half-maximal effect. In a few lines:
as §6

Test [19] in a line: qHTS assay to identify small molecule antagonists of the estrogen related receptor (ERR) signaling pathway from Tox21 library (AID 1224848). Note: nearly all actives have a fitted effect of over 50% in size. Note: potency is the fitted concentration of half-maximal effect. The essentials: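 ERR reporter cell line (from NTP) seeded 2,000 cells/well, rested 6 h at 37 C/5% CO2, then pin-dosed with compounds in DMSO. After 18 h at 37 C, ONE-Glo added; luminescence read after 30 min at room temperature.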
Test [20] in a line: qHTS assay to identify small molecule agonists of the hypoxia (HIF-1) signaling pathway (AID 1224846; active = well fitted activation curve with a large enough effect in the signal ratio in the repeat runs, not every such curve was filed as active; the % refers to the signal ratio). In a few lines:
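HRE-bla ME-180 beta-lactamase reporter cells in medium with 0.5% dialyzed FBS, pre-incubated 5 h then exposed to compounds 17 h at 37C, 5% CO2; reporter induction read with CCF4-AM FRET substrate.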
% is set by controls: 0 for no effect and ±100 for the full control effect.

As to `CCCCCOC(=O)c1ccc(O)cc1`, the Potency entry in test [1], in test [5], in test [6], in test [8], in test [11] and in test [12] was “inactive” in each case. Further, the Potency in test [2] was 114 µM (active); in test [4] it was 44.2 µM (active); in test [7] it was 44.2 µM (active); in test [9], 44.2 µM (active); in test [10] it was 49.6 µM (active); in test [13], 49.6 µM (active). For the same compound, the activity change, positive = activation in test [3] is 37.7% (active).

`CN1CCC[C@@H]1c1cccnc1`: the Potency result in test [1], in test [2], in test [14], in [4], in test [5] and in test [6] was “inactive” each time. Further, the Potency entry in test [15], in test [7], in test [8], in [10], in test [11] and in test [16] was “inactive” in each case. The Potency result in test [17], in [12] and in [13] was “inactive” throughout. In addition, the max response in test [9] was 7.25%.

`OC(CCN1CCCCC1)(c1ccccc1)C1CCCCC1` (centres undefined): the Potency entry in [1], in test [14], in test [5], in test [6], in test [15] and in [7] was “inactive” each time. Besides, the Potency result in [8], in [10], in test [18], in test [11], in test [16] and in [17] was “inactive” each time. Further, the Potency entry in test [13] was “inactive”. Moreover, the activity change, positive = activation in [3] is 2.3% [at 42.5 µM]. Also, the max response in test [9] is -21.9%.

For the compound `CN(C)CC[C@@H](c1ccc(Br)cc1)c1ccccn1`, the Potency result in [1], in test [2], in [14], in test [4], in [5] and in test [6] was “inactive” throughout. The Potency entry in test [15], in test [7], in test [8], in test [10], in test [18] and in [11] was “inactive” in each case. The Potency result in [16], in test [17] and in test [13] was “inactive” each time. Besides, the max response in test [9] was -14.2%.

On to `Cn1c(=O)c2c(ncn2CC(O)CO)n(C)c1=O` (centres undefined), for which the Potency entry in test [1], in test [2], in test [19], in [14], in [4] and in test [5] was “inactive” throughout. In addition, the Potency entry in [6], in [7], in [10], in [11], in test [17] and in [12] was “inactive” throughout. Besides, the Potency result in test [13] is “inactive”. In test [3], the activity change, positive = activation was 6.5% [at 42.5 µM]. Moreover, the max response in [9] was 2.79%.

For `NC(N)=NN=C(/C=C/c1ccc([N+](=O)[O-])o1)/C=C/c1ccc([N+](=O)[O-])o1`, the Potency result in test [1], in test [5] and in test [12] was “inactive” each time. Besides, the Potency in test [19] was 2.66 µM (active); in test [14], 1.69 µM (active); in test [6], 1.51 µM (active); in test [8], 4.25 µM (active); in test [9] it was 0.848 µM (active); in test [10], 10.7 µM (active). For the same compound, the Potency in test [18] was 3.79 µM (active); in [11], 1.51 µM (active); in test [16], 2.13 µM (active); in test [17] it was 1.69 µM (active); in test [13], 8.49 µM (active). For the same compound, the activity change, positive = activation in [3] is -66.8% [at 42.5 µM].

Take `CN(C)C/C=C(/c1ccc(Br)cc1)c1cccnc1`: the Potency result in test [1], in test [2], in [4], in test [5], in [6] and in test [15] was “inactive” throughout. The Potency result in [7], in test [8], in test [10], in test [18], in test [11] and in [16] was “inactive” in each case. The Potency result in [17], in [12] and in test [13] was “inactive” in each case. Moreover, in test [9], the max response is 2.35%.

In the case of `CCCCC(CC)COCCCN` (centres undefined), the Potency entry in [1], in test [5], in test [6], in [15], in test [8] and in [10] was “inactive” throughout. Also, the Potency entry in test [18], in test [11], in [16], in [12] and in test [13] was “inactive” each time. The compound was classed as inactive in [20]. Further, in test [3], the activity change, positive = activation is -26.6%.
